# Results reported in PMC5540273 (PLoS ONE, 2017).
# How the values were obtained:
# Settings in all cases: concentration: 1 μM,replicates: in singlicate; n = 1
# MAP3K15 = test system: MAP3K15
# MAP3K1 = test system: MAP3K1
# MAP3K2 = test system: MAP3K2
# MAP3K3 = test system: MAP3K3
# MAP3K4 = test system: MAP3K4
# MAP4K2 = test system: MAP4K2
# MAP4K3 = test system: MAP4K3
# MAP4K4 = test system: MAP4K4
# MAP4K5 = test system: MAP4K5
# MAPKAPK2 = test system: MAPKAPK2
# MAPKAPK5 = test system: MAPKAPK5
# MARK1 = test system: MARK1
# MARK2 = test system: MARK2
# MARK3 = test system: MARK3
# MARK4 = test system: MARK4
# MAST1 = test system: MAST1
# MEK1 = test system: T1, MEK1
# T1 construct: gene MAP2K1
# MEK2 = test system: T2, MEK2
# T2 construct: gene MAP2K2
# MEK3 = test system: T3, MEK3
# T3 construct: gene MAP2K3
# MEK4 = test system: T4, MEK4
# T4 construct: gene MAP2K4
# 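Note: KINOMEscan kinase panel screen.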
SMILES,%Inh (MAP3K15) [%],%Inh (MAP3K1) [%],%Inh (MAP3K2) [%],%Inh (MAP3K3) [%],%Inh (MAP3K4) [%],%Inh (MAP4K2) [%],%Inh (MAP4K3) [%],%Inh (MAP4K4) [%],%Inh (MAP4K5) [%],%Inh (MAPKAPK2) [%],%Inh (MAPKAPK5) [%],%Inh (MARK1) [%],%Inh (MARK2) [%],%Inh (MARK3) [%],%Inh (MARK4) [%],%Inh (MAST1) [%],%Inh (MEK1) [%],%Inh (MEK2) [%],%Inh (MEK3) [%],%Inh (MEK4) [%]
CCCC(=O)Nc1n[nH]c2ncccc12 [SB-601436],29,0,5,34,11,5,0,0,0,16,5,0,0,0,0,0,0,13,21,14
Cc1nnc(-c2ccc3occ(-c4ccc(S(C)=O)cc4)c3n2)o1 (stereo not shown),0,0,0,0,1,0,44,0,38,0,0,0,0,0,0,0,0,0,0,0
COc1cc(Nc2nccc(N3CCC(NC(=O)c4cccc(C#N)c4)C3)n2)cc(OC)c1OC (stereo not shown) [GSK1379751],0,2,19,0,0,0,0,0,0,0,0,100,0,0,100,0,0,0,0,19
COc1cccc(C2=C(Nc3cccc(Cl)c3)C(=O)NC2=O)c1 [SB-341556],21,28,17,29,15,0,84,19,2,20,0,0,0,17,0,0,0,0,15,4
COc1ccc(Nc2nccc(N3CCC(NC(=O)c4cccc(C#N)c4)C3)n2)cc1 (stereo not shown) [GSK1379730],0,1,0,0,40,0,0,16,10,0,0,1,0,0,9,0,0,0,0,8
CN1CCN(CCCNc2nccc(-c3c(-c4ccc(F)cc4)nn4cc(C(N)=O)ccc34)n2)CC1 [GW622475],0,24,0,0,16,0,0,65,33,0,0,9,15,0,21,0,0,18,0,12
Cn1ccc2ncnc(Oc3ccc(NC(=O)Nc4cccc(C(F)(F)F)c4)c(Cl)c3)c21,0,0,6,0,4,6,0,12,1,0,0,0,6,0,0,0,0,25,0,6
O=C(Nc1ccc(Oc2ccc3nc(NC(=O)C4CC4)cn3n2)c(F)c1)c1cccn(-c2ccccc2)c1=O,0,0,0,15,24,0,4,1,0,13,0,0,0,29,0,10,0,25,0,0
CC(=O)Nc1ccc(-c2cc3ncnc(SCC(=O)O)c3s2)cc1,27,16,5,1,37,17,22,0,0,0,0,0,17,0,2,0,0,0,6,18
CS(=O)(=O)c1cccc(CNc2nc(Nc3ccc4c(c3)[C@@H]3C[C@@H]4CNC3=O)ncc2C(F)(F)F)c1,0,0,65,47,0,68,68,40,0,0,0,8,24,67,44,0,39,80,75,89
CN1CCN(CCNc2nc3cc(Oc4ccc(NC(=O)Nc5cc(C(F)(F)F)ccc5F)cc4)ccc3[nH]2)CC1.Cl.Cl [GW768504],0,0,0,0,0,0,0,1,6,4,0,19,0,12,32,7,0,31,0,0
O=C(Nc1cccc(C(F)(F)F)c1)c1cccc(Oc2ccc3nccn3n2)c1,1,21,19,0,22,0,8,14,23,0,51,0,2,9,100,0,0,8,6,31
NC(=O)Nc1sc(-c2ccc(F)cc2)cc1C(N)=O [GW789449],16,10,85,72,18,23,0,26,13,0,0,0,8,0,1,46,30,40,83,24
CCNCC(Cc1ccccc1)NC(=O)c1cc(Br)c(-c2ccnc3[nH]ccc23)s1.Cl.Cl (stereo not shown) [GSK1383280],0,12,33,0,0,27,4,37,0,0,0,12,72,69,0,0,0,0,89,57
CC(C)S(=O)(=O)N1CCN(Cc2ccc3c(c2)nc(NC(=O)c2ccsc2)n3C[C@H](O)c2ccccc2)CC1 [GW635815],0,8,47,53,53,84,0,45,2,0,0,6,34,43,18,0,0,0,0,9
Cl.Cl.NC[C@H](CC1CCCCC1)NC(=O)c1ccc(-c2ccnc3[nH]ccc23)s1 [GSK1581428],25,12,40,33,10,95.7,47,20,12,0,0,26,58,74,24,0,0,17,93.8,54
Cn1ccc2ncnc(Oc3ccc(NC(=O)Nc4cc(C(C)(C)C)on4)c(Cl)c3)c21,0,18,9,17,9,0,11,94,25,0,50,4,0,0,14,0,23,41,15,9
COC(=O)Nc1nc2cc(Oc3ccc(NC(=O)Nc4cc(C(F)(F)F)ccc4Cl)cc3)ccc2[nH]1.Cl [GW697465],0,14,0,0,1,0,0,12,23,14,0,0,0,0,0,14,25,0,0,4
COc1cc2ncn(-c3cc(OCC4CCCCC4)c(C(N)=O)s3)c2cc1OC [GSK204559],0,30,0,0,0,0,0,35,38,0,0,14,1,0,26,0,0,0,9,13
CC(C)c1nc(-c2cccc(NS(=O)(=O)c3ccccc3)c2)c(-c2ccnc(Nc3ccc4c(c3)CN(C)CC4)n2)s1 [GSK1649598],30,6,98.5,84,79,0,96.9,95.5,98.9,0,0,31,0,14,3,0,52,77,17,99.5
